# For some assays here: Measured potencies and affinities stand elsewhere.
# Assays:
# Parameters in all cases: scale not given: direction of the effect not stated beside the values
# [1] = molecular target: Protein translocase subunit SecA (Escherichia coli (strain K12)) (UniProt P10408); assay: Assay to Identify E. coli SecA ATPase Inhibitors; type: functional; conditions: 30 µM
# [2] = molecular target: T1, Ubiquitin-activating enzyme e1, putative (Leishmania donovani (strain BPK282A1)) (UniProt E9BSI1); assay: Leishmania donovani Ubiquitin Activating Enzyme (LdE1); type: functional; conditions: 30 µM
# T1 sequence (whole entry): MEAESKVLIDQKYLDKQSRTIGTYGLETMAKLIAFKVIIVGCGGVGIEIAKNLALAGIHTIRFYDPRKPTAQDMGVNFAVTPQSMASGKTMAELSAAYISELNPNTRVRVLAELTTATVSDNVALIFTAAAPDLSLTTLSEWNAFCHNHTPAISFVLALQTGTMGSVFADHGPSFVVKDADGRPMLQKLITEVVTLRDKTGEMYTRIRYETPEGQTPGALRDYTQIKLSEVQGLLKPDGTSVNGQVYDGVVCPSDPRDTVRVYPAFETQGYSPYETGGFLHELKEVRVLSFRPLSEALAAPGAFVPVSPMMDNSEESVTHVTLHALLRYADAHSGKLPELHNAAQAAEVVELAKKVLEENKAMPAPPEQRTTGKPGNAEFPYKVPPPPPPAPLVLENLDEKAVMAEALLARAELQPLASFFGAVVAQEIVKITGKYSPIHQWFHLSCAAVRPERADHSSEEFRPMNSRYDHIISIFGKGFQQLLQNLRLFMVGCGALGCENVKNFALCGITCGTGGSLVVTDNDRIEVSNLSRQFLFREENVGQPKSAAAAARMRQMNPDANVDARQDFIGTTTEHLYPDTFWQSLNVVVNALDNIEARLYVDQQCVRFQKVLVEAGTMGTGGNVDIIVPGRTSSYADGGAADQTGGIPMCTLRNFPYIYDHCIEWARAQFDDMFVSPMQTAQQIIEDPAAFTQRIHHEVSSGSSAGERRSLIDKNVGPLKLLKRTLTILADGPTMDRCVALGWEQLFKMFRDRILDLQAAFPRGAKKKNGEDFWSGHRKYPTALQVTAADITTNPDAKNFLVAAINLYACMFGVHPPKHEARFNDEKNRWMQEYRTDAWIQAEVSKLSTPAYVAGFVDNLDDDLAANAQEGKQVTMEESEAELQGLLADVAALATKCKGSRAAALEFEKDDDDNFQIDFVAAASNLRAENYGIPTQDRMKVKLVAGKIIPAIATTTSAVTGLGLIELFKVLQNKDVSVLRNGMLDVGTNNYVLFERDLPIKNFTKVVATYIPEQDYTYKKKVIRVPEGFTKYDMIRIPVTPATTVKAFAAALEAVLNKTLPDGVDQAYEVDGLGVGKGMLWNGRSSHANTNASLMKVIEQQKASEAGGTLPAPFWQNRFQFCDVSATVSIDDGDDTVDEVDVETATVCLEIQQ
# [3] = molecular target: Sialic acid-binding Ig-like lectin 9 (Homo sapiens) (UniProt Q9Y336); assay: Hs-Siglec9 ALPHAscreen SOP 20170721; conditions: 10 µM
# Chain of Sialic acid-binding Ig-like lectin 9 (Homo sapiens) (Q9Y336 whole entry): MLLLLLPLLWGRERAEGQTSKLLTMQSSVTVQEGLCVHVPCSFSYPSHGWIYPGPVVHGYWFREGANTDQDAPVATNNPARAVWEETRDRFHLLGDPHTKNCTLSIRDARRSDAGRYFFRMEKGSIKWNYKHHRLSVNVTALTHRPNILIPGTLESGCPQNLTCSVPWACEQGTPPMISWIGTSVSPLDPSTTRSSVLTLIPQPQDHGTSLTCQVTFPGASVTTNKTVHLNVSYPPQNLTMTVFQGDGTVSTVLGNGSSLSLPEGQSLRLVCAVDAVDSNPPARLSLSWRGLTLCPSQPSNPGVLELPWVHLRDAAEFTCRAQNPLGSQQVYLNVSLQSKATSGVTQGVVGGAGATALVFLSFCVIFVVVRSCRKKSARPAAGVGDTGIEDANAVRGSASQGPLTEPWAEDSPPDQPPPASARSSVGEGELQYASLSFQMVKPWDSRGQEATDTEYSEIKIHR
# Trypanosoma cruzi = assay: Trypanosoma cruzi phosphomannomutase and mannose-1-phosphate guanylyltransferase assay; type: functional; conditions: 10 µM
# [4] = molecular target: T2, Arginase-2, mitochondrial (Homo sapiens) (UniProt P78540); assay: in vitro enzyme assay to detect the production of urea directly proportional to the activity of Arginase II; type: functional; conditions: 33.3 µM; note: in the data most compounds retested in dose-response had high values
# T2 sequence (whole entry): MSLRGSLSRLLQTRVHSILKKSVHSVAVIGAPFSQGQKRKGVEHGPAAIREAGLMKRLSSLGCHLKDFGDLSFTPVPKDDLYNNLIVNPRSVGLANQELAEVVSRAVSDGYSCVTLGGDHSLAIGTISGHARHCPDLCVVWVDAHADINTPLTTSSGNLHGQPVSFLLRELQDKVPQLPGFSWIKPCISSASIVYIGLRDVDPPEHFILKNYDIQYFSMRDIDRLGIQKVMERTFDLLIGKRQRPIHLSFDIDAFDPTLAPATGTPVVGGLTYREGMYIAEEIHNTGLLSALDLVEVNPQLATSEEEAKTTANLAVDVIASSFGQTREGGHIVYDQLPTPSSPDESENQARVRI
# [5] = molecular target: T3, Proteasome subunit beta (Trypanosoma cruzi) (UniProt O96673); assay: Trypanosoma cruzi proteasome chymotrypsin-like activity (TcProtChymo) assay.; note: in the data most compounds retested in dose-response had high values; type: functional; conditions: 9.37 µM
# T3 sequence (whole entry): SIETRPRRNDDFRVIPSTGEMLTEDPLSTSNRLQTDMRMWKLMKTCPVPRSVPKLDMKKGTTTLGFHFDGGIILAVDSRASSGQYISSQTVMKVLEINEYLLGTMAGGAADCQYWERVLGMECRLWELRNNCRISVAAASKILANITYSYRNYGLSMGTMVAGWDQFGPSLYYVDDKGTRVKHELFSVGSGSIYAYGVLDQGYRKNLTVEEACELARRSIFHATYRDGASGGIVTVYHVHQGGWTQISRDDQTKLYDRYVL
# Homo sapiens = species: Homo sapiens; assay: To identify inhibition of the IFN signalling (Jak-Stat) pathway via expression of an eGFP reporter gene under the control of an IFN-stimulated response element (ISRE) containing MxA promoter.; type: functional; conditions: 30 µM
# [6] = molecular target: T4, Tyrosyl-tRNA synthetase, putative (Trypanosoma cruzi (strain CL Brener)) (UniProt Q4DSP6); assay: Trypanosoma cruzi tyrosyl tRNA synthetase (TcYRS) _High Tyrosine SOP; type: functional; conditions: 30 µM; note: in the data most compounds retested in dose-response had high values
# T4 sequence (whole entry): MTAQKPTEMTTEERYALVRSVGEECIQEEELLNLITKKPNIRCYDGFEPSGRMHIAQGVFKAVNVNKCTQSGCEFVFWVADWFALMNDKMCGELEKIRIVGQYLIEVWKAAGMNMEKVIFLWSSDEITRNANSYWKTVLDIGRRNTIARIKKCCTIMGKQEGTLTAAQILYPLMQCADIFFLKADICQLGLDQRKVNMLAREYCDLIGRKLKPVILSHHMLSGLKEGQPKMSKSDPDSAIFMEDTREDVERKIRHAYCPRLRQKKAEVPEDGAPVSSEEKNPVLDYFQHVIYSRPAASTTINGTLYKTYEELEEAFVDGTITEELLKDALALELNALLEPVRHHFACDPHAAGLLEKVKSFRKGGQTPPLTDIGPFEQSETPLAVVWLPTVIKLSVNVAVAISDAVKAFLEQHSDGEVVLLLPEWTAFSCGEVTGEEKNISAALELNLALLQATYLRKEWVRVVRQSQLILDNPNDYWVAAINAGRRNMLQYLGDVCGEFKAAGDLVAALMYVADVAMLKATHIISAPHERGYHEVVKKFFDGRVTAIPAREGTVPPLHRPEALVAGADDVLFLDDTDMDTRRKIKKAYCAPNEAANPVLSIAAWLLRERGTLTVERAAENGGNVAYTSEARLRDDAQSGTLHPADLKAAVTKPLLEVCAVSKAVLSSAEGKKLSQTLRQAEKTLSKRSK
# [7] = molecular target: T4, Tyrosyl-tRNA synthetase, putative (Trypanosoma cruzi (strain CL Brener)); assay: Trypanosoma cruzi tyrosyl tRNA synthetase (TcYRS) SOP; type: functional; conditions: 30 µM
# [8] = molecular target: Chromo domain-containing protein 1 (Saccharomyces cerevisiae (strain ATCC 204508 / S288c) (Baker's yeast)) (UniProt P32657); assay: ScCHD-1 Enzyme Inhibition Assay; type: functional; conditions: 30 µM; note: in the data most compounds retested in dose-response had high values
# Chain of Chromo domain-containing protein 1 (Saccharomyces cerevisiae (strain ATCC 204508 / S288c) (Baker's yeast)) (P32657 whole entry, the tested form may be a part): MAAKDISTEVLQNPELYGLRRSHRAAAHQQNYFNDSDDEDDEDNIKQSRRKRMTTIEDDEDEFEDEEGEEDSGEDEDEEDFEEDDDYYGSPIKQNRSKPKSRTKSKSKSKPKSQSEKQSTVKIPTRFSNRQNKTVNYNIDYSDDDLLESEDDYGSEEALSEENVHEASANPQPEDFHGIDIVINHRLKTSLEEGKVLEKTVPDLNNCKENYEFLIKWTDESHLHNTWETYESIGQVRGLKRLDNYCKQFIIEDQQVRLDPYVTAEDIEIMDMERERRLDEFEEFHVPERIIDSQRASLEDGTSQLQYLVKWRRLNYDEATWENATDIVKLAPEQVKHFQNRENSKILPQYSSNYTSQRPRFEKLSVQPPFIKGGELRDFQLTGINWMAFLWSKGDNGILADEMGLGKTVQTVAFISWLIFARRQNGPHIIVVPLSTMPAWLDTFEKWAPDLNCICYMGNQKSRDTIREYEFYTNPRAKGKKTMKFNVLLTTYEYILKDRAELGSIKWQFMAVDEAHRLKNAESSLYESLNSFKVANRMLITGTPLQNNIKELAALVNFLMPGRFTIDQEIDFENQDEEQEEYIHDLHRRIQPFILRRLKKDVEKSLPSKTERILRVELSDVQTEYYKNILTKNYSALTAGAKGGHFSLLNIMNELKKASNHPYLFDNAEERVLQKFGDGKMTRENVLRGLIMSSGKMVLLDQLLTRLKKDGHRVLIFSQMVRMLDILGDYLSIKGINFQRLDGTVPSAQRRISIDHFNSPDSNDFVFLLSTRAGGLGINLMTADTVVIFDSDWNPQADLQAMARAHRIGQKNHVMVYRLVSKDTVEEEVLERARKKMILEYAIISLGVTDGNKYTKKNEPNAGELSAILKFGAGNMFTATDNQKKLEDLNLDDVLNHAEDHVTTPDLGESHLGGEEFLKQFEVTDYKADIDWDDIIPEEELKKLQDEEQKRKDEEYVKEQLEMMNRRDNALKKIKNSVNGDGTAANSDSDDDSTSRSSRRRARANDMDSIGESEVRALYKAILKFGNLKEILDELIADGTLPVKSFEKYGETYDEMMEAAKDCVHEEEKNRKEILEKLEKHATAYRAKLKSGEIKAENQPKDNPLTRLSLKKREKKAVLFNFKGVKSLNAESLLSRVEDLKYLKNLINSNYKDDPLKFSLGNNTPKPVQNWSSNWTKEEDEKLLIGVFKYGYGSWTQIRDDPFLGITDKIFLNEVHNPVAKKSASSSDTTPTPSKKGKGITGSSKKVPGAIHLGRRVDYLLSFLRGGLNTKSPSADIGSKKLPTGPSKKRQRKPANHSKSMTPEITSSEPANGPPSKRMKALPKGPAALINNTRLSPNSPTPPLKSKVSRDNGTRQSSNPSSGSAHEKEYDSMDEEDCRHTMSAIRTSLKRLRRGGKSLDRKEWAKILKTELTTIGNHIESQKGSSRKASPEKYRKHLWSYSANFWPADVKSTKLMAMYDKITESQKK
# Chain of Protein translocase subunit SecA (Escherichia coli (strain K12)) (P10408 whole entry): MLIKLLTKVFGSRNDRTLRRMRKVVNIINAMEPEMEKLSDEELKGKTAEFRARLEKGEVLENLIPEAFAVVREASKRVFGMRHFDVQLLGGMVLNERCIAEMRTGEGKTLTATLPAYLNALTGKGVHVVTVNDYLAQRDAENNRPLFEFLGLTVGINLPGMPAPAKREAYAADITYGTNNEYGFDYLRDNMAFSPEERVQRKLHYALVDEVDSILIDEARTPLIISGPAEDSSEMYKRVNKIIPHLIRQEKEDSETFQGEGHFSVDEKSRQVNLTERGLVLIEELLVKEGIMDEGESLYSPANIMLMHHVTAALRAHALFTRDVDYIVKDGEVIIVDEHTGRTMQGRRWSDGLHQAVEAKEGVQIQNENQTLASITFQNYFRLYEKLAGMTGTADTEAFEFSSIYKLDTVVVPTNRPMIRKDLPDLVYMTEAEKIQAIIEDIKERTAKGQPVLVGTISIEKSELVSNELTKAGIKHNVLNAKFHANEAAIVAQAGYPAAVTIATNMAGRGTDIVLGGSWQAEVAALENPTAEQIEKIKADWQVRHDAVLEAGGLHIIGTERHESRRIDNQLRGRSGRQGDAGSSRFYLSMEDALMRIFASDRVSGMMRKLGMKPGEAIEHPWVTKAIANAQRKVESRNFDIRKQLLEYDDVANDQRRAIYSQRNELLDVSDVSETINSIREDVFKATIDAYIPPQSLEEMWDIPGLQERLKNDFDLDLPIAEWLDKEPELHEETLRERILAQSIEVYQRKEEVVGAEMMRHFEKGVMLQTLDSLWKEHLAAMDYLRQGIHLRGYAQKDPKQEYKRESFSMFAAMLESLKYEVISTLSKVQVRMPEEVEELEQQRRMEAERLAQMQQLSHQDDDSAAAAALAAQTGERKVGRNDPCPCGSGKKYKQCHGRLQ
Structure (SMILES),Percent Effect [1],Percent Effect [2],Percent Effect [3],Percent Effect (Trypanosoma cruzi),Percent Effect [4],Percent Effect [5],Percent Effect (Homo sapiens),Percent Effect [6],Percent Effect [7],Percent Effect [8]
Cn1cccc1-c1cc(C(=O)N2CC(c3cccnc3)C2)[nH]n1,-12.9%,2.7%,4.47%,-2.81%,1.05%,5.65%,32.9%,-1.6%,0%,0.144%
CCCS(=O)(=O)N1CCN(c2ccnc(N3CCCC3)n2)CC1,-0.256%,0%,12.4%,6.89%,8.04%,6.85%,-21.8%,2.66%,4.88%,-3%
Cc1c(O)oc(-c2ccc(Br)cc2)nc1=O,-4.74%,-73.3%,-12.4%,2.96%,-4.87%,12.6%,12.7%,3.17%,15%,-18.8%
COc1ccc(C2CC(=O)Nc3c2cnn3C2CCCC2)cc1 (stereo not given),-8.84%,-2.7%,-0.717%,2.62%,2.45%,5.31%,8.51%,6.92%,4.88%,-1.74%
Clc1ccc(OCCCN2CCN(c3cnccn3)CC2)cc1,-2.88%,-7.79%,9.41%,-0.933%,-2.66%,-2.63%,3.86%,11.8%,23.5%,-3.92%
CN1CC(c2ccccc2)CC12CCN(C(=O)c1c(Cl)cnn1C)CC2 (stereo not given),-3.22%,5.41%,9.49%,8.05%,10.8%,10.3%,-5.06%,5.85%,14.6%,-3.11%
Cn1cc(NC(=O)N2CCC(NS(C)(=O)=O)CC2)ccc1=O,1.1%,48.7%,0.0157%,-2.54%,13.9%,1.11%,18.1%,-9.09%,-13.2%,-0.842%
Cn1ncc(NCc2cccc(COC(C)(C)C)c2)c(Cl)c1=O,-2.67%,8%,4.11%,1.81%,5.32%,3.31%,49.3%,2.63%,10.3%,-8.54%
CC(NC(=O)c1cc(Br)c2c(c1)OCCO2)C(N)=O (stereo not given),-7.52%,18.7%,6.37%,5.82%,-3.55%,17.9%,0.842%,2.63%,10.3%,77.7%
CNc1cccc(C2CCCN(C(C)=O)C2)n1 (stereo not given),1.36%,6.67%,-7.25%,-6.71%,3.98%,14.1%,17.4%,1.06%,5%,-14.4%
Cc1nsc(NC(=O)N2CCN(Cc3ccc(F)cc3)C(=O)C2)n1,-3.7%,-10.8%,-0.0827%,-0.291%,3.85%,4.45%,5.1%,2.66%,2.44%,3.97%
CCc1nc(C2CCCN2C(=O)CCn2cncn2)no1 (stereo not given),-0.886%,0%,9.32%,-1.49%,1.02%,3.51%,3.97%,0.98%,-2.35%,-0.634%
CNc1ccc(CC2CCCN(C(=O)c3cnc(C)nc3)C2)nn1 (stereo not given),0.212%,12%,-9.66%,-0.197%,4.87%,17.1%,12.2%,5.29%,12.5%,-20.6%
O=C(NCCNC(=O)c1scnc1Cl)c1ccccc1,-3.41%,16%,3.33%,2.01%,-0.887%,14.2%,9.89%,7.89%,17.9%,-5%
COc1ccc(C2CC(=O)Nc3c2nc2n3CCCC2)cc1OC (stereo not given),-2.41%,8.11%,3.86%,-4.56%,0.35%,15.9%,30.7%,1.6%,14.6%,-4.25%
Cc1cc(C)n(CC2CCCN2CCCS(N)(=O)=O)n1 (stereo not given),-1.45%,10.3%,-5.77%,7.61%,4.1%,18.3%,20.4%,3.35%,18.1%,-2.57%
CS(=O)(=O)c1ccc(NC(=O)NCc2ccc3c(c2)CCC3)cn1,-2.45%,0%,-3.31%,4.04%,-38.9%,-6.06%,4.37%,5.26%,8.43%,-1.11%
